Results reported in PubChem BioAssay (Tox21).
Results filed as inconclusive are left out. Values without a mark were called inactive. Calls follow the shape of the full dose curve.

tested on: not listed separately; assay: qHTS assay to identify small molecule agonists of the AP-1 signaling pathway (AID 1159526); conditions: ME-180 (cervical carcinoma) AP-1-bla reporter, beta-lactamase FRET ratio, 5 h; series mostly up to 76.8 µM; activation: at the top concentration
% is scaled to controls: 0 for no effect and ±100 for the full control effect.

Row | Structure (SMILES) | activation
1 | C#CCOC(=O)[C@@H](C)Oc1ccc(Oc2ncc(Cl)cc2F)cc1 | -8.87%
2 | O=C(O)C(c1ccc(Cl)cc1)c1ccc(Cl)cc1 | -2.19%
3 | CC(C)NCC(O)COc1ccc(CC(N)=O)cc1 (centres undefined) | -11.2%
4 | O=C(Nc1ccccc1)OCC(CN1CCCCC1)OC(=O)Nc1ccccc1 (centres undefined) | 12.9% [at 35.3 µM]
5 | CCCCCCCCCCCCC(=O)O | -12.9%
6 | CCOC(=O)C1=NN(c2ccccc2)C(=O)C1 | -9.23%
7 | c1ccc(CNCc2ccccc2)cc1 | 6.63%
8 | c1ccc(-c2nc[nH]c2-c2ccccc2)cc1 | 4.87% [at 35.3 µM]
9 | CCCCOC(O)CC (centres undefined) | -3.58%
10 | CC(=O)/C=C/C1C(C)=CCCC1(C)C (centres undefined) | -7.07%
11 | CC[C@H](C)[C@@H](C(=O)O)n1sc2ccccc2c1=O | 14.4%
12 | CCOc1nc2cccc(C(=O)O)c2n1Cc1ccc(-c2ccccc2-c2nn[nH]n2)cc1 | -5.11% [at 35.3 µM]
13 | O=C1CCCCCO1 | 7.78%
14 | COc1ccc([C@@H]2Sc3ccccc3N(CCN(C)C)C(=O)[C@@H]2OC(C)=O)cc1 | -1.55% [at 35.3 µM]
15 | CCN(CC)CCc1nc(-c2ccccc2)no1 | -13.4% [at 35.3 µM]
16 | O=C(O)/C=C/c1cnc[nH]1 | -0.184%
17 | O=C(O)c1cn(C2CC2)c2cc(Cl)c(F)cc2c1=O | -5.19% [at 35.3 µM]
18 | CCOc1ccc2[nH]cc(C(=O)NCc3ccccc3)c(=O)c2n1 | -0.361%
19 | CC(C)=CCCC(C)CC=O (centres undefined) | -3.73%
20 | OCCC1CCCCN1 (centres undefined) | -3.46%
21 | O=S1(=O)N=C(O)c2ccccc21 | -10% [at 35.3 µM]
22 | CC(=O)Nc1ccc(/C=N/NC(N)=S)cc1 | 6.88% [at 35.3 µM]
23 | Nc1ccc(C(=O)Nc2ccccc2N)cc1 | -10.9% [at 35.3 µM]
24 | CN(C)CCCNCCCN | 16.4%
25 | CC(C)(C)c1ccc(S)cc1 | 9.43%
26 | CCCCCCCCCC(=O)OCC | 0.914%
27 | CCCCCCc1ccc(N)cc1 | 14.7%
28 | N#Cc1c(F)cccc1F | -1.79%
29 | O=C=NC1CCC(CC2CCC(N=C=O)CC2)CC1 (centres undefined) | 5.95%
30 | CCCCCCCCCCCCCCC1CO1 (centres undefined) | -1.84%

biological target: Retinoic acid receptor RXR-alpha (Homo sapiens) (UniProt P19793); assay: qHTS assay to identify small molecule agonists of the RXR signaling pathway (AID 1159527); conditions: HEK293T RXRa-UAS-bla, beta-lactamase ratio, 16 h; series mostly up to 76.8 µM; activation: at the top concentration; also: nearly all actives have a fitted effect of over 35% in size
Sequence (P19793 whole entry, looked up): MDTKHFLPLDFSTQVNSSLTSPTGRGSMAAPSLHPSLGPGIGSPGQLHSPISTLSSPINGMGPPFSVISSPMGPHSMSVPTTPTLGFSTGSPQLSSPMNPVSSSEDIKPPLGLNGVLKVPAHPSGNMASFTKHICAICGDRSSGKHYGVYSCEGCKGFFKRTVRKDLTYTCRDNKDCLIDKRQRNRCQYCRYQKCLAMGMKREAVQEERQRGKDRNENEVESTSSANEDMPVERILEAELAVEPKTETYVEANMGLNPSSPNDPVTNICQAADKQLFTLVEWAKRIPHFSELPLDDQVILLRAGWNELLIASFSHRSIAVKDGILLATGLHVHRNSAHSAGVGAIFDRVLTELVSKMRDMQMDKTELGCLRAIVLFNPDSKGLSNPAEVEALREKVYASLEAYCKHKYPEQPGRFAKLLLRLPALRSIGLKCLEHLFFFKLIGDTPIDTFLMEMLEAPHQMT
Summary of the method: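 Fluorescence ratio readout (460 vs 530 nm) from GeneBLAzer RXR-alpha HEK 293T cells after 16 hr compound treatment; cells seeded 5 hr beforehand in low-serum, charcoal-stripped medium.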

Row | Structure (SMILES) | activation
31 | C#CCOC(=O)[C@@H](C)Oc1ccc(Oc2ncc(Cl)cc2F)cc1 | 18.1%
32 | CC(=O)[C@@]1(O)CC[C@H]2[C@@H]3C[C@H](C)C4=CC(=O)CC[C@]4(C)[C@H]3CC[C@@]21C | -14.6% [at 35.3 µM]
33 | CCOC(=O)C1=NN(c2ccccc2)C(=O)C1 | -15.1%
34 | C[C@@H](C1=C(CCN(C)C)Cc2ccccc21)c1ccccn1 | -7.65% [at 35.3 µM]
35 | CNS(=O)(=O)Cc1ccc2[nH]cc(CCN(C)C)c2c1 | 13.2% [at 35.3 µM]
36 | CC(C)(C)c1ccc(OCC2CO2)cc1 (centres undefined) | -18.6%
37 | CC(C)NCC(O)c1cc(O)cc(O)c1 (centres undefined) | 7.41% [at 35.3 µM]
38 | CC(C)(C)C1CCCCC1O (centres undefined) | 9.22%
39 | CCCCCc1ccc(N)cc1 | -16.2%
